Test [1] can be described thus: Wnt pathway potentiators raising nuclear beta-catenin – imaging, WNT3A-conditioned medium, mouse C2C12, NPC library, primary screen (AID 1117326; in the data active = nuclear beta-catenin stimulation mostly above about 4.2%, no sharp cut-off; inactive = mostly below about 10%; note: reference of the scale not given here). As to conditions: stronger effect = higher value.
Test [2] is described as follows: stimulators of insulin release from INS-1E, primary screen, cell-based, 5 mM glucose, NPC library (AID 1117329;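 active = compound raises insulin release from rat beta cells at 5 mM glucose, no numeric limit stated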; note: reference of the scale not given here). As to conditions: rat INS-1E insulin secretion, at 10 µM, stronger effect = higher value.
Test [3] can be described thus: growth inhibition of GSK3B-pretreated HCT116 cells – cell-based, CellTiter-Glo, 0.2 to 20 µM (AID 1117336;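 active = compounds lowering colon cancer cell viability after pretreatment blocking the GSK3B kinase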). As to conditions: HCT116 viability after GSK3B inhibitor, at 20 µM, stronger effect = higher value. (In ATP-based viability assays light output follows the ATP content of the culture.)
A short description of test [4]: inhibition of endothelial tube formation, primary screen, imaging, VEGF stimulated, CD31 staining, tube area, NPC library (AID 1117340;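 active = compound that reduces growth-factor-driven endothelial tube area in a mixed cell culture, no cutoff stated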). As to conditions: VEGF-stimulated ADSC/ECFC co-culture, at 10 µM, stronger effect = higher value.
Test [5] in a line: GLP1 release stimulators, primary, NCI-H716, NPC library (AID 1117341;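 active = compound raises GLP1 secretion from the human gut endocrine cells, with no numeric limit stated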; note: reference of the scale not given here). As to conditions: NCI-H716 cells, at 10 µM, stronger effect = higher value.
Test [6] in a line: HCT116 colon cancer cell growth inhibition, primary screen, CellTiter-Glo luminescence, NPC library (AID 1117342;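 active = compounds that lower survival of HCT116 colon cancer cells in the luminescence readout, no numeric limit stated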). The note with it: at 20 µM (top of the series).
Test [7] is described as follows: reduced SW480 viability measured with CellTiter-Glo, NPC library, primary (AID 1117343). The note with it: CellTiter-Glo luminescence; at 20 µM (top of the series).
A short description of test [8]: NPC library primary testing for decreased DLD-1 cell viability via CellTiter-Glo (AID 1117346;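 active = compounds that lower survival of DLD-1 colon cancer cells in the luminescence readout, no cutoff given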). As to conditions: DLD-1 viability, CellTiter-Glo luminescence; at 20 µM (top of the series).

Consider 14 compounds from PubChem BioAssay.

Activity calls are given as the source filed them.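 Rule for the calls, unless noted: active = compounds that lower viability of the colon cancer cells in the luminescence readout, with no numeric limit stated; inactive = the rest.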

In the case of `COC(=O)CCC(=O)CN`, the nuclear beta-catenin stimulation in test [1] (at 10 µM) was -1.5% (inactive); in test [1] (stimulation, at 2 µM) it was 0.1%. The insulin secretion stimulation in test [2] is 0.4% (inactive). The viability decrease in test [3] was 0.2% (inactive). Also, the tube area decrease in test [4] was -14.2% (inactive). In test [5], the GLP1 secretion stimulation is -0.4% (inactive). For the same compound, the inhibition of viability in test [6] is 11.6% (inactive). Further, the viability decrease (inhibition) in test [7] was 24.2% (inactive); in test [8], 18.4% (inactive).
`NC(=O)NC1N=C([O][Al])NC1=O` (stereo unspecified): the nuclear beta-catenin stimulation was 0.7% (inactive) in test [1] (at 10 µM) and -0.2% in test [1] (stimulation, at 2 µM). Moreover, the insulin secretion stimulation in test [2] was 0.3% (inactive). Moreover, the viability decrease in test [3] is 13.8% (inactive). For the same compound, the tube area decrease in test [4] is 0.8% (inactive). In test [5], the GLP1 secretion stimulation is -2.5% (inactive). Also, the inhibition of viability in test [6] was 2.07% (inactive). Further, the values for the viability decrease (inhibition) in test [7] and in test [8] were 19.8% (inactive) and -4.5% (inactive), respectively.
As for `Cc1cc(O)cc2c1O[C@](C)(CCC[C@H](C)CCC[C@H](C)CCCC(C)C)CC2`, the nuclear beta-catenin stimulation was -1.3% (inactive) in test [1] (at 10 µM) and -2% in test [1] (stimulation, at 2 µM). In addition, the insulin secretion stimulation in test [2] is 3.8% (inactive). Besides, the viability decrease in test [3] is 12.5% (inactive). Also, the tube area decrease in test [4] was 6.7% (inactive). Further, the GLP1 secretion stimulation in test [5] was 0% (inactive). Besides, the inhibition of viability in test [6] was 14.3% (inactive). For the same compound, the viability decrease (inhibition) in test [7] is -12.8% (inactive); in test [8] it was -10.9% (inactive).
For the compound `CCN(CC)CCNC(=O)COc1ccc(Cl)cc1`, the nuclear beta-catenin stimulation in test [1] (at 10 µM) was -2.4% (inactive); in test [1] (stimulation, at 2 µM), -0.4%. In addition, the insulin secretion stimulation in test [2] was 0.9% (inactive). For the same compound, in test [3], the viability decrease is -9.5% (inactive). Also, in test [4], the tube area decrease is -3.5% (inactive). For the same compound, the GLP1 secretion stimulation in test [5] is -4.5% (inactive). Further, in test [6], the inhibition of viability was 22.7% (inactive). The viability decrease (inhibition) in test [7] is 34.2% (inactive); in test [8], 0.6% (inactive).
Consider `Nc1c(N=Nc2ccc(-c3ccc(N=Nc4cc(S(=O)(=O)O)c5ccccc5c4N)cc3)cc2)cc(S(=O)(=O)O)c2ccccc12`, for which the nuclear beta-catenin stimulation in test [1] (at 10 µM) is -3.3% (inactive); in test [1] (stimulation, at 2 µM), 0.3%. In test [2], the insulin secretion stimulation is 2% (inactive). Further, the viability decrease in test [3] was -26.6% (inactive). In test [4], the tube area decrease is 16.8% (inactive). For the same compound, in test [5], the GLP1 secretion stimulation is -1.7% (inactive). For the same compound, the inhibition of viability in test [6] is -132% (inactive). Moreover, the viability decrease (inhibition) in test [7] is -0.2% (inactive); in test [8], -66.6% (inactive).
Take `N[C@@H](CSCCCO)C(=O)O`: the nuclear beta-catenin stimulation in test [1] (at 10 µM) was -1.1% (inactive); in test [1] (stimulation, at 2 µM) it was 1.4%. Also, the insulin secretion stimulation in test [2] is -0.6% (inactive). Besides, the viability decrease in test [3] was -4.55% (inactive). Also, in test [4], the tube area decrease was 1.7% (inactive). The GLP1 secretion stimulation in test [5] is -0.3% (inactive). Besides, the inhibition of viability in test [6] is -17.6% (inactive). Further, the viability decrease (inhibition) in test [7] is 17.3% (inactive); in test [8], -1.1% (inactive).
With `CCCCC(=O)OCC(=O)[C@H]1[C@H](C)C[C@H]2[C@@H]3C[C@H](F)C4=CC(=O)C=C[C@]4(C)[C@@]3(F)[C@@H](O)C[C@@]21C`, the nuclear beta-catenin stimulation in test [1] (at 10 µM) was -1.1% (inactive); in test [1] (stimulation, at 2 µM), -1.4%. Besides, the insulin secretion stimulation in test [2] was 13.7% (inactive). Besides, in test [3], the viability decrease was -7.2% (inactive). Besides, in test [4], the tube area decrease was -11.7% (inactive). Moreover, in test [5], the GLP1 secretion stimulation is 0.8% (inactive). Moreover, the inhibition of viability in test [6] is 17.1% (inactive). Moreover, the viability decrease (inhibition) was -15.9% (inactive) in test [7] and -9.9% (inactive) in test [8].
As to `CCC(=O)O`, the nuclear beta-catenin stimulation in test [1] (at 10 µM) is -0.6% (inactive); in test [1] (stimulation, at 2 µM), 1.3%. The insulin secretion stimulation in test [2] was 3.2% (inactive). Further, the viability decrease in test [3] was -1.2% (inactive). For the same compound, in test [4], the tube area decrease is -25.7% (inactive). Further, the GLP1 secretion stimulation in test [5] is -3% (inactive). Besides, in test [6], the inhibition of viability is 3.7% (inactive). In addition, the viability decrease (inhibition) in test [7] was -0.5% (inactive); in test [8], 3.7% (inactive).
Consider `NC(=S)N/N=C/c1cccnc1`, for which the nuclear beta-catenin stimulation in test [1] (at 10 µM) was 0.4% (inactive); in test [1] (stimulation, at 2 µM), 0.5%. Further, the insulin secretion stimulation in test [2] is -0.8% (inactive). In test [3], the viability decrease was 0.7% (inactive). Moreover, the tube area decrease in test [4] was -13.5% (inactive). Moreover, the GLP1 secretion stimulation in test [5] was 1.9% (inactive). Besides, in test [6], the inhibition of viability is -8.9% (inactive). The viability decrease (inhibition) was 38.7% (inactive) in test [7] and 1.65% (inactive) in test [8].
As for `NC(=O)CC[C@@H](N)C(=O)O`, the nuclear beta-catenin stimulation is 2.1% (inactive) in test [1] (at 10 µM) and 3.8% in test [1] (stimulation, at 2 µM). For the same compound, in test [2], the insulin secretion stimulation was -0.7% (inactive). For the same compound, in test [3], the viability decrease was -14.2% (inactive). Moreover, the tube area decrease in test [4] was 15.2% (inactive). In addition, the GLP1 secretion stimulation in test [5] was -0.1% (inactive). For the same compound, the inhibition of viability in test [6] is 2.55% (inactive). In addition, the viability decrease (inhibition) in test [7] was 11.4% (inactive); in test [8], -7.9% (inactive).
`CC(C)(C)NCC(O)COc1ccc(NC(=O)NC2CCCCC2)cc1` (stereo unspecified): the nuclear beta-catenin stimulation in test [1] (at 10 µM) is 1.2% (inactive); in test [1] (stimulation, at 2 µM), -0.1%. Also, the insulin secretion stimulation in test [2] was 1.65% (inactive). Moreover, the viability decrease in test [3] was -5.2% (inactive). Also, the tube area decrease in test [4] is 9.5% (inactive). In test [5], the GLP1 secretion stimulation was 2% (inactive). Also, in test [6], the inhibition of viability was -0.2% (inactive). Moreover, the viability decrease (inhibition) is -5.6% (inactive) in test [7] and -1.8% (inactive) in test [8].
In the case of `C[C@H]1C[C@H](O)c2ccsc2S1(=O)=O`, the nuclear beta-catenin stimulation in test [1] (at 10 µM) is 0.6% (inactive); in test [1] (stimulation, at 2 µM), 2.7%. In test [2], the insulin secretion stimulation is -0.8% (inactive). For the same compound, in test [3], the viability decrease is -1.3% (inactive). Also, the tube area decrease in test [4] is 1.2% (inactive). The GLP1 secretion stimulation in test [5] is 1% (inactive). Besides, the inhibition of viability in test [6] was 4.1% (active). In addition, the viability decrease (inhibition) was -6.2% (inactive) in test [7] and -4% (inactive) in test [8].
Turning to `CCOCCn1c(C2CCN(CCc3ccc(C(C)(C)C(=O)O)cc3)CC2)nc2ccccc21`, the nuclear beta-catenin stimulation is -0.1% (inactive) in test [1] (at 10 µM) and 1.3% in test [1] (stimulation, at 2 µM). In test [2], the insulin secretion stimulation was -0.3% (inactive). In test [3], the viability decrease was -2.4% (inactive). Also, the tube area decrease in test [4] was 3.7% (inactive). In addition, the GLP1 secretion stimulation in test [5] was -2.2% (inactive). Besides, in test [6], the inhibition of viability is -1.6% (inactive). The figures for the viability decrease (inhibition) in test [7] and in test [8] were -6.3% (inactive) and -10.2% (inactive), respectively.
`C[C@@H](O)[C@H]1C(=O)N2C(C(=O)O)=C(S[C@@H]3CN[C@H](CNS(N)(=O)=O)C3)[C@H](C)[C@H]12`: the nuclear beta-catenin stimulation in test [1] (at 10 µM) was 2.9% (inactive); in test [1] (stimulation, at 2 µM) it was 3%. The insulin secretion stimulation in test [2] was -0.6% (inactive). In addition, the viability decrease in test [3] is 14% (inactive). Further, the tube area decrease in test [4] is -14% (inactive). The GLP1 secretion stimulation in test [5] is 0.3% (inactive). Moreover, the inhibition of viability in test [6] was 25.7% (inactive). The viability decrease (inhibition) was 3.1% (inactive) in test [7] and -20.9% (inactive) in test [8].
